Assay results reported in PubChem BioAssay (EPA / NIEHS).
Calls of active or inactive are those of the source. The calls were made as follows: active = hit-call score of the fitted dose curve at least 0.9, where 1 is the maximum; inactive = score below 0.9.

Assays:
[1] = read-out: Macrophage colony-stimulating factor (MCSF), CSF1 (gene 1435); assay: BSK_hDFCGF_MCSF: BioMAP Diversity Plus: hDFCGF Assay for Macrophage colony-stimulating factor (MCSF) Biomarker Activity (AID 2283060); settings: primary human foreskin fibroblasts; actives raise or lower the signal
Outline: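 Human foreskin primary fibroblasts were treated with test chemical for 24 h, and M-CSF was then measured by ELISA. Data were fitted bidirectionally against DMSO as the negative control and activity baseline.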

[2] = BSK_hDFCGF_SRB: Viability Assessment in the BioMAP Diversity Plus: hDFCGF Assay (AID 2283061); settings: primary human foreskin fibroblasts;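 also: cells exposed to compound for 24 h before the read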
Outline: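 Human foreskin primary fibroblasts were treated with compound and assessed 24 h after dosing. Total protein was measured by sulforhodamine B staining (0.1% SRB after 10% TCA fixation, 560 nm read) as a cytotoxicity marker, with bidirectional fitting against DMSO baseline.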

[3] = read-out: TIMP metallopeptidase inhibitor 1 (TIMP1), TIMP1 (gene 7076); assay: BSK_hDFCGF_TIMP1: BioMAP Diversity Plus: hDFCGF Assay for TIMP metallopeptidase inhibitor 1 (TIMP1) Biomarker Activity (AID 2283062); settings: primary human foreskin fibroblasts; actives raise or lower the signal
Outline: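 Primary human foreskin fibroblasts in the hDFCGF system were dosed with compound for 24 h, then TIMP-1 was measured by ELISA. Activity was fitted bidirectionally relative to DMSO control; parallel SRB staining assessed cytotoxicity.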

[4] = read-out: Monokine induced gamma interferon (MIG), CXCL9 (gene 4283); assay: BSK_hDFCGF_MIG: BioMAP Diversity Plus: hDFCGF Assay for Monokine induced gamma interferon (MIG) Biomarker Activity (AID 2283063); settings: primary human foreskin fibroblasts; actives raise or lower the signal
Outline: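 ELISA read-out of MIG from primary human dermal fibroblasts 24 h post-dosing. Gain or loss of signal fitted bidirectionally, DMSO as baseline.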

[5] = read-out: Matrix Metallopeptidase 1 (MMP1), MMP1 (gene 4312); assay: BSK_hDFCGF_MMP1: BioMAP Diversity Plus: hDFCGF Assay for Matrix Metallopeptidase 1 (MMP1) Biomarker Activity (AID 2283064); settings: primary human foreskin fibroblasts; actives raise or lower the signal
Outline: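 ELISA read-out of MMP1 from human foreskin fibroblasts (primary skin cells), 24 h post-dose. Gain or loss of signal was fitted bidirectionally versus DMSO negative control; cytotoxicity was checked by SRB in parallel cultures.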

[6] = read-out: Vascular cell adhesion molecule 1 (VCAM1), VCAM1 (gene 7412); assay: BSK_hDFCGF_VCAM1: BioMAP Diversity Plus: hDFCGF Assay for Vascular cell adhesion molecule 1 (VCAM1) Biomarker Activity (AID 2283065); settings: primary human foreskin fibroblasts; actives raise or lower the signal;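 as to AC50: VCAM-1 protein level quantified by ELISA after 24 h chemical exposure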
Outline: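 Primary human foreskin fibroblasts (hDFCGF system) were dosed with chemical and VCAM-1 was measured by ELISA 24 h later. Bidirectional curve fitting used DMSO as negative control and activity baseline.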

[7] = read-out: Plasminogen activator inhibitor-1 (PAI1), SERPINE1 (gene 5054); assay: BSK_hDFCGF_PAI1: BioMAP Diversity Plus: hDFCGF Assay for Plasminogen activator inhibitor-1 (PAI1) Biomarker Activity (AID 2283066); settings: primary human foreskin fibroblasts; actives raise or lower the signal
Outline: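 Human skin fibroblast cultures receive chemical for 24 h before PAI-1 is measured by ELISA; signal changes are fitted bidirectionally against DMSO-treated wells.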

[8] = read-out: Intercellular Adhesion Molecule 1 (ICAM1), ICAM1 (gene 3383); assay: BSK_KF3CT_ICAM1: BioMAP Diversity Plus: KF3CT Assay for Intercellular Adhesion Molecule 1 (ICAM1) Biomarker Activity (AID 2283067); settings: primary human keratinocytes with fibroblasts; actives raise or lower the signal
Outline: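 Human keratinocyte plus foreskin fibroblast primary co-culture was exposed to chemical for 24 h. ICAM-1 was then quantified by ELISA, and the data were fit bidirectionally against DMSO as the negative control and baseline.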

[9] = read-out: Interferon-gamma inducible Protein 10 (IP10), CXCL10 (gene 3627); assay: BSK_KF3CT_IP10: BioMAP Diversity Plus: KF3CT Assay for Interferon-gamma inducible Protein 10 (IP10) Biomarker Activity (AID 2283068); settings: primary human keratinocytes with fibroblasts; actives raise or lower the signal
Outline: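 Signal is secreted/surface IP-10 by ELISA in a human primary skin co-culture of keratinocytes and foreskin fibroblasts, taken 24 h post-dosing; DMSO served as negative control.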

[10] = BSK_KF3CT_SRB: Viability Assessment in the BioMAP Diversity Plus: KF3CT Assay (AID 2283069); settings: primary human keratinocytes with fibroblasts
Outline: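 SRB read-out at 560 nm (0.1% stain, TCA-fixed cells) gauges overt cytotoxicity in a human skin keratinocyte–fibroblast co-culture 24 h post-dosing. Signal change was fitted bidirectionally relative to DMSO control.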

[11] = read-out: Interleukin-1 alpha (IL1a), IL1A (gene 3552); assay: BSK_KF3CT_IL1a: BioMAP Diversity Plus: KF3CT Assay for Interleukin-1 alpha (IL1a) Biomarker Activity (AID 2283070); settings: primary human keratinocytes with fibroblasts; actives raise or lower the signal
Outline: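 Primary skin co-culture (keratinocytes, foreskin fibroblasts), 24 h exposure; ELISA for IL-1a; bidirectional curve fit vs DMSO.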

[12] = read-out: TIMP metallopeptidase inhibitor 2 (TIMP2), TIMP2 (gene 7077); assay: BSK_KF3CT_TIMP2: BioMAP Diversity Plus: KF3CT Assay for TIMP metallopeptidase inhibitor 2 (TIMP2) Biomarker Activity (AID 2283071); settings: primary human keratinocytes with fibroblasts; actives raise or lower the signal
Outline: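 Measurements come from ELISA detection of TIMP-2 at 24 hours in a dosed human keratinocyte and foreskin fibroblast co-culture. DMSO serves as negative control and baseline.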

[13] = read-out: Transforming growth factor beta 1 (TGFb1), TGFB1 (gene 7040); assay: BSK_KF3CT_TGFb1: BioMAP Diversity Plus: KF3CT Assay for Transforming growth factor beta 1 (TGFb1) Biomarker Activity (AID 2283072); settings: primary human keratinocytes with fibroblasts; actives raise or lower the signal
Outline: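 TGF-b1 ELISA on a 24 h dosed co-culture of human keratinocytes and foreskin fibroblasts; cytotoxicity tracked in parallel cultures by SRB staining.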

[14] = read-out: C-C motif chemokine 2 (Homo sapiens) (UniProt P13500); assay: BSK_KF3CT_MCP1: BioMAP Diversity Plus: KF3CT Assay for Monocyte Chemoattractant Protein 1 (MCP1/CCL2) Biomarker Activity (AID 2283073); settings: primary human keratinocytes with fibroblasts; actives raise or lower the signal
Outline: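 Human keratinocyte plus foreskin fibroblast primary co-culture exposed to chemical for 24 h. MCP-1 levels measured by ELISA. Bidirectional curve fitting relative to DMSO negative control as baseline.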

[15] = read-out: Matrix Metallopeptidase 9 (MMP9), MMP9 (gene 4318); assay: BSK_KF3CT_MMP9: BioMAP Diversity Plus: KF3CT Assay for Matrix Metallopeptidase 9 (MMP9) Biomarker Activity (AID 2283074); settings: primary human keratinocytes with fibroblasts; actives raise or lower the signal;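 as to AC50: MMP9 protein level quantified by ELISA in the co-culture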
Outline: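 ELISA read-out of MMP-9 at 24 h post-dosing in a co-culture of human skin keratinocytes and foreskin fibroblasts. Gain or loss of signal was fitted in both directions against DMSO.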

[16] = read-out: urokinase plasminogen activator (uPA), PLAU (gene 5328); assay: BSK_KF3CT_uPA: BioMAP Diversity Plus: KF3CT Assay for urokinase plasminogen activator (uPA) Biomarker Activity (AID 2283075); settings: primary human keratinocytes with fibroblasts; actives raise or lower the signal
Outline: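 Skin co-culture (keratinocytes + foreskin fibroblasts), human primary; 24 h post-dose; uPA by ELISA; gain/loss fit vs DMSO baseline.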

[17] = read-out: CD40, CD40 (gene 958); assay: BSK_LPS_CD40: BioMAP Diversity Plus: LPS Assay for CD40 Biomarker Activity (AID 2283076); settings: primary human HUVEC with PBMC; actives raise or lower the signal
Outline: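 Primary human umbilical vein endothelial cells co-cultured with peripheral blood mononuclear cells, LPS-stimulated, were dosed with chemical and read 24 h later. CD40 levels were measured by ELISA and fitted bidirectionally against DMSO as negative control and baseline.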

[18] = read-out: E-selectin (Homo sapiens) (UniProt P16581); assay: BSK_LPS_Eselectin: BioMAP Diversity Plus: LPS Assay for Eselectin Biomarker Activity (AID 2283077); settings: primary human HUVEC with PBMC; actives raise or lower the signal
Outline: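 Human umbilical vein endothelial cells co-cultured with peripheral blood mononuclear cells under LPS stimulation; E-selectin measured by ELISA 24 h after chemical dosing. Activity fitted bidirectionally against DMSO as negative control and baseline.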

[19] = read-out: Interleukin-8 (IL8), CXCL8 (gene 3576); assay: BSK_LPS_IL8: BioMAP Diversity Plus: LPS Assay for Interleukin-8 (IL8) Biomarker Activity (AID 2283078); settings: primary human HUVEC with PBMC; actives raise or lower the signal
Outline: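 Human umbilical vein endothelial cells co-cultured with PBMC were stimulated with LPS; IL-8 levels were measured by ELISA 24 h after chemical dosing. Activity was fitted bidirectionally against DMSO as negative control and baseline.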

[20] = BSK_LPS_SRB: Viability Assessment in the BioMAP Diversity Plus: LPS Assay (AID 2283079); settings: primary human HUVEC with PBMC;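 also: total protein by sulforhodamine B absorbance as a cytotoxicity measure; measured one day after compound addition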
Outline: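 Human umbilical vein endothelial cells co-cultured with PBMC (LPS system) were dosed for 24 h. Total protein was stained with 0.1% sulforhodamine B after 10% TCA fixation, read at 560 nm, and fitted bidirectionally against DMSO baseline.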

Measured: AC50

E-selectin (Homo sapiens), sequence (P16581 whole entry, looked up): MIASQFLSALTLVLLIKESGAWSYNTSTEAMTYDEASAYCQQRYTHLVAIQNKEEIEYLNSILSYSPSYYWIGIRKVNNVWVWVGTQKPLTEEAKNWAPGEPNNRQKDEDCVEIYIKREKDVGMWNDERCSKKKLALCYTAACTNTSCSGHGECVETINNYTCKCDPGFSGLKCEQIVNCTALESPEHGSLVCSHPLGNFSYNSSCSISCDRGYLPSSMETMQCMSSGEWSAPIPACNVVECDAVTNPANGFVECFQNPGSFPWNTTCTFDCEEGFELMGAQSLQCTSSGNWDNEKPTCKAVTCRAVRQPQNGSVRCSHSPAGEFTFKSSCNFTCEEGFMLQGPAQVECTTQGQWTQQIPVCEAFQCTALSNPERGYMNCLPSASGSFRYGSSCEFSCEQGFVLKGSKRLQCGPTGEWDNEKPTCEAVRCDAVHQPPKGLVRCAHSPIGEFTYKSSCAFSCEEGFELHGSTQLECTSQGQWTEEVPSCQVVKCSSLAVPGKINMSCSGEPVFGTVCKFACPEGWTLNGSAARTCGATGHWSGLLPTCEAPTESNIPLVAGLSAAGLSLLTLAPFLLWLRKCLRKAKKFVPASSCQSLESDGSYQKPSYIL

CCCCCCCC=O
inactive: [1] | [2] | [3] | [4] | [5] | [6] | [7] | [8] | [9] | [10] | [11] | [12] | [13] | [14] | [15] | [16] | [17] | [18] | [19] | [20]

c1cc(-c2ccncc2)ccn1
inactive: [1] | [2] | [3] | [4] | [5] | [7] | [8] | [9] | [10] | [11] | [13] | [14] | [15] | [16] | [17] | [18] | [19] | [20]

CC1=C(/C=C/C(C)=C/C=C/C(C)=C/CO)C(C)(C)CCC1
inactive: [3] | [5] | [8] | [11] | [12] | [13] | [14] | [16] | [17] | [19] | [20]
active: [1] 24.2 µM | [2] 37.8 µM | [4] 27 µM | [7] 20.9 µM | [9] 31.4 µM | [15] 32.3 µM | [18] 4.25 µM

Clc1cc(Cl)c(Cl)cc1Cl
inactive: [1] | [2] | [3] | [4] | [6] | [7] | [8] | [9] | [11] | [13] | [14] | [15] | [16] | [17] | [18] | [19] | [20]

Cc1ccc(C)c(O)c1C
inactive: [1] | [2] | [3] | [4] | [7] | [8] | [9] | [10] | [11] | [13] | [14] | [15] | [16] | [17] | [18] | [19] | [20]

CCCCCCCCCCCCCO
inactive: [18] | [20]
active: [1] 13.7 µM | [2] 13.1 µM | [3] 13.1 µM | [4] 24.3 µM | [6] 9.95 µM | [7] 12.9 µM | [8] 36.7 µM | [9] 36.2 µM | [11] 35.2 µM | [12] 34.1 µM | [13] 32.1 µM | [14] 26.1 µM | [15] 31.2 µM | [16] 37.6 µM | [17] 37.8 µM | [19] 34.2 µM

Nc1ccccc1N
active: [6] 6.75 µM | [15] 20 µM | [17] 5.79 µM
inactive: [1] | [2] | [3] | [4] | [5] | [7] | [8] | [9] | [10] | [11] | [13] | [14] | [16] | [18] | [19] | [20]
